# Measurements reported in PubChem BioAssay AID652208 (Broad Institute, 2013).
# Measured potencies and affinities stand elsewhere. The source made the active and inactive calls.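 The calls were made as follows: active = Loss of cell signal with fitted half-effect dose at or below twice the top valid tested dose; inconclusive = Poor fit, or flat fit from -70 to -30 percent; inactive = Half-effect above limit, rising signal, or flat within 30 percent.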
# Test: viability loss in HEK293T cells – cell-based, cherry-picks, cytotoxicity control for HIV Vif inhibitor project, dose response (AID 652208)
# Settings: CellTiter-Glo luminescence, 24 h; series mostly up to 26 µM
row,Compound,outcome
1,NC(=O)c1sc2nc(-c3ccccc3)ccc2c1N,inactive
2,CCc1nn(-c2cc(Oc3cccc4ccccc34)nc(-c3ccccc3)n2)c(N)c1C#N,inactive
3,CCN(CC)c1ccc2cc(C(N)=O)c(=O)oc2c1,inactive
4,Cc1nnc(NC(=O)CSc2nnc(NC(=O)C(C)(C)C)s2)s1,inactive
5,COc1ccc(/C=c2\s/c(=C/C(=O)c3ccc(C)cc3)[nH]c2=O)c(OC)c1,inactive
6,COc1ccc(CC(=O)OCC(=O)Nc2cccc(Br)c2)cc1,inactive
7,CCOC(=O)C1=C(C)NC(=O)NC1,inactive
8,COc1cc(OC)cc(C(=O)NC(C(=O)Nc2ccc3c(c2)OCO3)C(C)C)c1 (stereo not drawn),inactive
9,O=C(O)c1ccc(-c2nc(-c3cccc(C(F)(F)F)c3)cs2)cc1,inactive
10,O=C(NCc1cccnc1)NC1(C(F)(F)F)Oc2ccc(Cl)cc2O1 (stereo not drawn),inactive
11,CCN(CC)C1Oc2cc3c(cc2C(c2cc(OC)c(OC)c(OC)c2)C1C)OCO3 (stereo not drawn),inactive
12,COc1ccccc1Nc1nnc(C)c(=O)[nH]1,inactive
13,COc1cccc(NC(=O)c2cc(C(=O)Nc3cccc(OC)c3)n(C)n2)c1,inactive
14,CC1CN(S(=O)(=O)c2cccc(C(=O)N3CCC(C(N)=O)CC3)c2)CC(C)O1 (stereo not drawn),inactive
15,COc1ccccc1N1C(=O)c2cccc3c(N(C)CCO)ccc(c23)C1=O,inactive
16,COc1ccc(-c2cc(C(=O)Nc3ccc4c(c3)OCO4)no2)cc1,inactive
17,S=C(NC1CC1)N1CCc2ccccc2C1,inactive
18,CCC(=O)Nc1ccc(-c2nnc(SCc3ccc(C(=O)Nc4nccs4)cc3)n2CC)cc1,inactive
19,O=C(NCC1CC1)NC(=O)c1c(F)cccc1Cl,inactive

row,Compound,outcome
1,COc1ccc(C(=O)Nc2cc(OC)c(NC(=O)Nc3ccccc3)cc2OC)cc1,inactive
2,COc1ccc(-c2nc(-c3ccccn3)nc(N3CCN(C)CC3)c2C#N)cc1,inactive
3,COc1ccc(OC)c(NC(=O)c2nc(-c3ccccc3)oc2C)c1,inactive
4,Cc1nc(SCC(=O)N2CCCC2=O)nc(C)c1C,inactive
5,COc1c2occc2c(OC)c2c(=O)cc(C)oc12,inactive
6,CCCCCCOC(=O)C(C#N)c1nc2ccccc2nc1N1CCOCC1 (stereo not drawn),inactive
7,COc1ccc(CNC(=O)COC(=O)c2cc(S(=O)(=O)N3CCOCC3)ccc2O)cc1OC,inactive
8,CC1(C)CC(=O)C2=C(C1)Nc1ccccc1N(C(=O)C1CC1)C2c1ccco1 (stereo not drawn),inactive
9,CCN1CCN(c2cc(=O)n(-c3cc(Cl)ccc3C)c(=O)[nH]2)CC1,inactive
10,COc1ccccc1-c1cccc2nccn12,inactive
11,O=C(Nc1ccnc(-c2cccnc2)n1)c1cccs1,inactive
12,Cc1ccc2c(c1)N(CC(=O)NCC1CCCO1)C(=O)C(C(C)C)O2 (stereo not drawn),inactive
13,CCOC(=O)C1CCCN1C(=O)C1(NC(C)=O)CCCC1 (stereo not drawn),inactive
14,O=C(CCCSc1nc2ccccc2c(=O)[nH]1)c1ccccc1,inactive
15,COc1cc(CNCc2ccccc2)c(Br)cc1OC1CCCC1,inactive
16,CC(C)CCNC(=O)CCc1nnc(COc2ccccc2)o1,inactive
17,Cc1cc(/C=C2\C(=N)N3C(SCc4ccccc4)=NSC3=NC2=O)c(C)n1Cc1ccccc1,inactive
18,Nc1nc(-c2ccc3ccccc3c2)cs1,inactive
19,CC(O)CN(C)CC/C=C1/c2ccccc2CSc2ccccc21 (stereo not drawn),inactive
